# Assay outcomes: PubChem, National Center for Advancing Translational Sciences (NCATS)
# The full list was thinned out, with hits kept by preference.
# HT1080 IDH1KD tx – qHTS for induction of synthetic lethality in tumor cells producing 2HG: qHTS for the HT-1080-IDH1KD cell line. HT-1080 IDH1 knockdown viability, ATP luminescence, 48 h. Potency, µM (titrated, usually from 46.1 µM), without a hit: at the highest dose activity, negative = toxicity, usual class: cytotoxic. actives 2% (n = 360,000);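 also: potency is read from the fitted curve at half-maximal effect; 0% = DMSO wells and -100% = cell-free medium wells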
#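 CellTiter-Glo luminescence after 48 h compound exposure at 37 degrees C of IDH1-knockdown HT-1080 cells in 5% FBS RPMI. %Activity scaled between DMSO wells and cell-free media wells, with curves fitted and assigned curve classes.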
# TDP1 cell CPT – qHTS for Inhibitors of human tyrosyl-DNA phosphodiesterase 1 (TDP1): qHTS in cells in presence of CPT; chicken DT40 Tdp1-/-;hTDP1 cells + 20 nM CPT, ATP luminescence, 48 h; Potency, µM (doses to about 46.2 µM), for the others: top-dose activity change, negative = growth inhibition, hits mostly inhibitors; actives 12% (n = 420,000); AID 686979, 2013; also: potency is read from the fitted curve at half-maximal effect; nearly all actives have a fitted effect of over 55% in size
#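 Cell growth measured by CellTiter-Glo luminescence after a minimum 48 h, 37 C compound exposure with 20 nM CPT in Tdp1-knockout DT40 cells stably expressing hTDP1, seeded 400/well; qHTS titration format.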
# HT1080NT lethal – qHTS for induction of synthetic lethality in tumor cells producing 2HG: qHTS for the HT-1080-NT fibrosarcoma cell line. Potency, µM (highest dose often 46.1 µM), for inactives: at the top dose activity, negative = less viability, most hits filed as cytotoxic. HT-1080-NT fibrosarcoma viability, CellTiter-Glo ATP luminescence, 48 h. actives 1.6% (n = 360,000);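 also: NT is the 2HG producing partner of a matched IDH1 knockdown line; potency is read from the fitted curve at half-maximal effect; 0% = DMSO-treated cells and -100% = media-only wells without cells; nearly all actives have a fitted effect of over 55% in size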
#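 Viability of the 2HG-overproducing fibrosarcoma line after 48 hours of compound exposure at 37 degrees C was determined by luminescence with CellTiter-Glo, and concentration-effect curves were then fitted and categorized.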
# DT40 TDP1 no CPT – qHTS for Inhibitors of human tyrosyl-DNA phosphodiesterase 1 (TDP1): qHTS in cells in absence of CPT; DT40 Tdp1-/- hTDP1 cells, no CPT, ATP luminescence, 48 h; Potency, µM (series often up to 46.2 µM), for the others: top-dose activity change, negative = growth inhibition, usual class: inhibitors; actives 15% (n = 420,000); AID 686978, 2013; also: potency is read from the fitted curve at half-maximal effect; nearly all actives have a fitted effect of over 55% in size
#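 Readout: luminescence from CellTiter-Glo after 30 min in the dark at RT. Cells: DT40 Tdp1-/- with stable hTDP1, 400/well. Exposure: compounds alone, ≥48 hr, 37 °C.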
# ALOX12 inh – Primary qHTS assay for inhibitors of human arachidonate 12S-lipoxygenase (ALOX12): Round 2; purified 12hLO, xylenol orange hydroperoxide absorbance; Potency, µM (top dose mostly 108 µM), inactives show at the top dose activity change, negative = inhibition, actives largely listed as inhibitors; actives 1.1% (n = 580,000); AID 1671190, 2021; also: potency is read from the fitted curve at half-maximal effect
# Target sequence (P18054 whole entry, looked up): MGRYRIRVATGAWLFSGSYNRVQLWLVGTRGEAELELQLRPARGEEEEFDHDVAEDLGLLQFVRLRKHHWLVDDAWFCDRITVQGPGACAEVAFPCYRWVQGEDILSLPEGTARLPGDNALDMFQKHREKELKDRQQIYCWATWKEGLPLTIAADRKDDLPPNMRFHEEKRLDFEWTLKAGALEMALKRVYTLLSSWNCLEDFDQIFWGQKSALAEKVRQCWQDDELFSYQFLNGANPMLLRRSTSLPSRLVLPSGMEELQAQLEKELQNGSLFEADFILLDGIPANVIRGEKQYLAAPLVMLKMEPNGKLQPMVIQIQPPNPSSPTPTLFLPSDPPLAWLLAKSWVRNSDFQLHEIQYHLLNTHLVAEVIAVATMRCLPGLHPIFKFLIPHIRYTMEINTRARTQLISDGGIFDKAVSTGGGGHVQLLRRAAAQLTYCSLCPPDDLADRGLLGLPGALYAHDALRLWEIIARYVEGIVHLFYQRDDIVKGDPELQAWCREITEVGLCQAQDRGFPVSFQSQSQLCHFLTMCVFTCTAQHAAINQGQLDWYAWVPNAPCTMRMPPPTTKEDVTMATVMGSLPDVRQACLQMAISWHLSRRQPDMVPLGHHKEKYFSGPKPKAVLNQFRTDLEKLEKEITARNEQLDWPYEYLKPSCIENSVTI
#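 Hydroperoxide product was detected by ferrous iron/xylenol orange as the 573 to 405 nm absorbance ratio. Arachidonic acid at 40 uM (final) was turned over for 30 min at room temperature by 150 nM human 12hLO, pH 7.0 Hepes buffer, after 15 min compound preincubation.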
# IL1B secr inh – qHTS for Inhibitors of Inflammasome Signaling: IL-1-beta AlphaLISA Primary Screen. THP-1 LPS/ATP IL-1B secretion, AlphaLISA, 16 h; active compounds read low. activity change, % at 57.5 µM. actives 4.7% (n = 360,000). AID 743279, 2014; in the data active = activity change below about -50%; inconclusive = mostly about -30% to -49%
#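 Secreted IL-1B measured by AlphaLISA bead assay after 16 h compound exposure of THP-1 cells; compounds (final up to 57.5 uM) added 1 h before LPS (250 ng/mL) and ATP (1.25 mM) stimulation; lower signal means less secretion.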
# The depositor's hits bear a star; ? = inconclusive; . = no result given; [ ] = remark or other dose. Unless noted, calls follow the shape of the dose curve; as a rule, active = well fitted curve in the direction sought with a large enough effect; inconclusive = small, poorly fitted or top-dose-only effect, or another doubt; inactive = no such curve, though single readings can be large; an effect the other way counts as inactive or inconclusive. Unless noted, % is scaled to controls: 0 for no effect and ±100 for the full control effect.
SMILES,HT1080 IDH1KD tx,TDP1 cell CPT,HT1080NT lethal,DT40 TDP1 no CPT,ALOX12 inh,IL1B secr inh
CC(=O)N1CCC(NC2(Cc3cc(COc4ccccc4)on3)COC2)CC1,.,.,.,.,1%[176 µM],.
COc1cccc(/C=N/NC(=O)CNC(=O)CCc2ccccc2)c1O,21µM*,?,?,?,-1%,232
CCc1cccc(C)c1NC(=O)c1cc(C)nc2ccccc12,.,.,.,.,81%,.
CS(=O)(=O)NCC1CCCN(C(=O)c2cnc3ccccc3n2)C1 (stereo not drawn),.,.,.,.,16%,.
Cc1ccc(S[C@@H](CCN2CC[C@H](O)CCC2=O)c2ccccc2)cc1,4%,11%,6%,-11%,35µM*,5
C=CCNc1nc(N)c(C(=O)c2ccc(Cl)cc2)s1,.,.,.,.,-66%,.
Cc1cccc(OCCC(=O)OC(C)C(=O)Nc2ccc(S(N)(=O)=O)cc2)c1 (stereo not drawn),.,.,.,.,38%,.
CN(Cc1cccc(F)c1)c1ccc(S(N)(=O)=O)cn1,.,.,.,.,-34%,.
O=C(c1ccc2ccccc2n1)N1CC(c2nnc(-c3ccncc3)o2)C2(CCOCC2)C1 (stereo not drawn),.,.,.,.,41%,.
O=C(CSc1nncn1-c1ccccc1F)Nc1ccccc1C(=O)NCCc1ccccc1,.,.,.,.,-23%,.
CS(=O)(=O)c1ccc(CN2C[C@@H]3C[C@H]2C(=O)N(Cc2ccc(OC(F)(F)F)cc2)c2ccccc2O3)cc1,.,.,.,.,-5%,.
Cc1cc2cc(NS(=O)(=O)c3ccccc3F)ccc2[nH]1,.,.,.,.,-4%,.
Cc1c(C(=O)N(C)c2cccc(C(F)(F)F)c2)sc2nc3n(c(=O)c12)CCCCC3,.,?,.,15µM*,-26%,.
COc1cc(/C=C/C(=O)Nc2nc3ccc(S(=O)(=O)N(C)C)cc3s2)cc(OC)c1OC,6.5µM*,?,?,?,20%,28
CSc1ccccc1NC(=O)/C(=C/c1ccco1)c1ccccc1,.,.,.,.,50µM*,.
Cc1nn(Cc2ccccc2)c(C)c1NC(=O)c1cc(-c2ccco2)on1,1%,?,0%,?,-2%,6
O=C(CCc1nc(-c2ccccc2)no1)NC1CCCCCC1,0%,-29%,7%,-17%,0%,7
Cc1ccc(NC(=O)CCn2c(=O)c3cccn3c3ccccc32)cc1Cl,.,18µM*,.,23µM*,-14%,.
CCOc1ccc(OCC)c(NC(=O)C2CCCN(S(=O)(=O)c3c(C)n[nH]c3C)C2)c1 (stereo not drawn),10%,-13%,3%,-24%,3%,-1
CCOC(=O)c1sc(Nc2nc(C)cc(C)n2)nc1C,1%,7.3µM*,-5%,6.5µM*,-54%,31
Cc1ccc2cc(CN(Cc3ccccc3)Cc3nnnn3C3CCCC3)c(=O)[nH]c2c1,?,18µM*,?,13µM*,-31%[57.4 µM],-63*
COc1ccccc1CNC(=O)CN1C(=O)COc2ccc(S(=O)(=O)N3CCCCC3)cc21,9%,?,8%,?,-5%,-8
CC(C)c1ccc(C2C3=C(COC3=O)Nc3cc4c(cc32)OCO4)cc1 (stereo not drawn),1.6µM*,0.65µM*,1.5µM*,0.92µM*,22%,14
COC(=O)c1ccc(CN(C)Cc2cccs2)cc1,.,.,.,.,12%,.
Nc1cc(S(=O)(=O)Nc2ccc(Cl)cc2)ccc1N1CCOCC1,-12%,7.3µM*,?,5.2µM*,45µM*,-11
SMILES,HT1080 IDH1KD tx,TDP1 cell CPT,HT1080NT lethal,DT40 TDP1 no CPT,ALOX12 inh,IL1B secr inh
CCCOc1ccc(C(=O)Nc2ccc3c(c2)OCO3)cc1,?,3%,-4%,13%,-4%,-2
CC(=O)N1c2ccc(S(=O)(=O)NCCC(=O)NCCc3ccc(Cl)cc3)cc2CC1C (stereo not drawn),-10%,16µM*,-17%,?,-3%,16
C[C@H](O)[C@@H]1CN2CCc3c([nH]c4ccc(-c5ccc6c(c5)OCO6)cc34)[C@@H]2C[C@@H]1N(C)C(=O)Nc1cc(Cl)cc(Cl)c1,7.3µM*,4.1µM*,9.2µM*,3.3µM*,-102%,-16
CC1CC(C)CN(c2nc(NCc3ccco3)nc(N)c2[N+](=O)[O-])C1 (stereo not drawn),8%,16µM*,4%,15µM*,-29%,21
COc1ccc(/C=N/NC(=O)c2cc(-c3ccccc3OC(C)C)nc3ccccc23)cc1CN1CCOCC1,-24%,?,-20%,?,-2%,?
COCC(C)n1c(C)cc(C(=O)COC(=O)CCc2nc3ccccc3c(=O)[nH]2)c1C (stereo not drawn),-6%,6%,-12%,-22%,-1%,-18
Cc1cccc(C)c1OCCNC(=O)c1ccc2ccccc2n1,-9%,21µM*,-2%,16µM*,-13%,38
CS(=O)(=O)N1CCc2cc(-c3csc(NCC4CCCO4)n3)ccc21 (stereo not drawn),1%,-25%,0%,-27%,23%,-68*
CNc1ccc(N=Nc2cccc3ncccc23)cc1,-6%,?,-8%,?,-22%,-54*
CCc1ocnc1C(=O)N1CCC(C2CCN(Cc3cccc(F)c3F)CC2)C1 (stereo not drawn),.,.,.,.,64%,.
Cc1nn(-c2nc3ccccc3o2)c2c1C(c1cccc(C(F)(F)F)c1)CC(=O)N2 (stereo not drawn),.,.,.,.,32%,.
O=CC1=C(c2ccccc2)Oc2ccccc2O1,16µM*,?,?,?,-13%,-102*
CCOC(=O)c1oc2ccccc2c1NC(=O)c1ccco1,1%,?,-1%,?,0%,-25
CCN(CC)c1ccc(NC(=O)C2COc3ccc(OC)cc3C2)c(C)c1 (stereo not drawn),.,0.58µM*,.,1µM*,-26%,.
Nc1cc(N)cc(N)c1,.,4.5µM*,.,4.5µM*,.,.
CCOC(=O)c1cc(-c2ccc(N3CCOCC3)cc2)nn1-c1ccccc1,-10%,21µM*,-15%,12µM*,2%,22
CC(=O)Nc1ccc2nc(NC(=O)c3ccc([N+](=O)[O-])o3)sc2c1,5.2µM*,?,?,?,19%,-61*
CC1CN(C)C(C)CC1OC(=O)C(c1ccccc1)c1ccccc1 (stereo not drawn),-10%,?,-14%,23µM*,140%,?
N#Cc1ccc(C(=O)NCc2coc(-c3cccs3)n2)cc1,.,.,.,.,-5%,.
